An excerpt weighted towards active compounds, which were near 19% of everything screened.
TDP1 cell CPT: growth inhibition of DT40 Tdp1-/-;hTDP1 cells with camptothecin (screen for TDP1 inhibitors) | 420,000 tested, 12% active | chicken DT40 Tdp1-/-;hTDP1 cells + 20 nM CPT, ATP luminescence, 48 h | Potency, µM (doses to about 46.2 µM), for the others: top-dose activity change, negative = growth inhibition, actives largely listed as inhibitors; note: potency is the fitted concentration of half-maximal effect; nearly all actives have a fitted effect of over 55% in size
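Chicken DT40 Tdp1-/- cells stably complemented with human TDP1 were seeded at 400 cells/well in medium containing 20 nM camptothecin, exposed to pin-transferred compounds, and grown at 37 °C for at least 48 hr. Viability was read as ATP luminescence.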
HT1080 IDH1KD tx: kills HT-1080 cells with IDH1 knockdown | HT-1080 IDH1 knockdown viability, ATP luminescence, 48 h | AID 686971 | Potency, µM (series often up to 46.1 µM), inactives show at the top dose activity, negative = toxicity, most hits filed as cytotoxic | 360,000 tested, 2% active;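 note: potency is the fitted concentration of half-maximal effect; 0% = DMSO wells and -100% = cell-free medium wells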
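% activity derives from luminescence (CellTiter-Glo), normalised to DMSO and no-cell wells. HT-1080-IDH1KD cells, 750/well, had 48 h compound exposure at 37 °C.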
IL1B secr inh: inhibitors of inflammasome signaling (IL-1 beta secretion). activity change, % at 57.5 µM. 360,000 tested, 4.7% active. THP-1 LPS/ATP IL-1B secretion, AlphaLISA, 16 h; active compounds read low; in the data active = activity change below about -50%; inconclusive = mostly about -30% to -49%
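THP-1 cells pretreated 1 hr with compounds (up to 57.5 uM final), then stimulated with LPS (250 ng/mL final) plus ATP (1.25 mM final); secreted IL-1B measured by AlphaLISA after 16 hr, decreased signal indicating inhibition.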
DT40 TDP1 no CPT: qHTS for Inhibitors of human tyrosyl-DNA phosphodiesterase 1 (TDP1): qHTS in cells in absence of CPT; DT40 Tdp1-/- hTDP1 cells, no CPT, ATP luminescence, 48 h; Potency, µM (titrated, usually from 46.2 µM), for the others: top-dose activity change, negative = growth inhibition, hits mostly inhibitors; 420,000 tested, 15% active; AID 686978, 2013; note: potency is the fitted concentration of half-maximal effect; nearly all actives have a fitted effect of over 55% in size
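Camptothecin absent (DMSO only). Human TDP1-complemented DT40 knockout cells, 400 cells/well, 37 °C for minimum 48 hr; ATP measured via CellTiter-Glo, 30 min dark incubation, luminescence.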
HT1080-NT tox: kills 2HG-producing HT-1080-NT fibrosarcoma cells; HT-1080-NT fibrosarcoma viability, CellTiter-Glo ATP luminescence, 48 h; Potency, µM (top dose mostly 46.1 µM), for the others: top-dose activity, negative = less viability, hits mostly cytotoxic; 360,000 tested, 1.6% active;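 note: NT is the 2HG producing partner of a matched IDH1 knockdown line; potency is the fitted concentration of half-maximal effect; 0% = DMSO-treated cells and -100% = media-only wells without cells; nearly all actives have a fitted effect of over 55% in size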
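Toxicity toward the 2HG-producing NT line was scored as %Activity, normalised to DMSO and no-cell wells, from CellTiter-Glo luminescence after 48 hours' treatment.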
The depositor's hits bear a star; i = inactive; ? = inconclusive; . = no result shown; [ ] = remark or other dose. Unless noted, calls come from the whole dose curve; as a rule, active = well fitted curve in the direction sought with a large enough effect; inconclusive = small, poorly fitted or top-dose-only effect, or another doubt; inactive = no such curve, though single readings can be large; an effect the other way counts as inactive or inconclusive. Unless noted, % is set by controls: 0 for no effect and ±100 for the full control effect.

SMILES	TDP1 cell CPT	HT1080 IDH1KD tx	IL1B secr inh	DT40 TDP1 no CPT	HT1080-NT tox
COc1ccc2c(c1)C(=O)C(=O)N2CC1COc2ccccc2O1 (configuration not stated)	1.03µM*	-26.7%	-11.0	0.581µM*	?
Cc1oc2ncn(CC(C)C)c(=O)c2c1C(=O)NCCc1ccccc1	?	.	.	16.4µM*	.
CC(C)NC(=O)c1ccc2c3n(nc2c1)-c1ccccc1CO3	?	?	0.0	20.6µM*	?
Cc1ccc(CNC(=O)CCC(=O)N2CCSc3ccccc32)cc1	?	.	.	23.1µM*	.
Cc1ccc(OCC(=O)N2CCN(c3nnc(-c4ccccc4)c4ccccc34)CC2)cc1	?	?	-72.8*	?	?
O=C(Nc1ccc(F)cc1F)N1CCN(c2ccc(Cl)c(Cl)c2)CC1	6.51µM*	.	.	4.61µM*	.
Cc1cccc(CCN(CC(=O)NCc2ccc(F)cc2)C(=O)c2csnn2)c1	-3.4%	-8.3%	?	?	-10.5%
N#Cc1c(N)n(C2OC(CO)C(O)C2O)c2ncnc(N)c12 (configuration not stated)	0.0164µM*	0.517µM*	-101.8*	0.0206µM*	1.3µM*
Cc1coc(C)c1C(=O)CC1(O)C(=O)N(Cc2ccccc2)c2ccccc21 (configuration not stated)	16.4µM*	-5.6%	-16.2	23.1µM*	-8.5%
CC1(C)C(=O)N(c2ccccc2)C1c1ccccc1O (configuration not stated)	?	?	-3.6	16.4µM*	?
CCN1C(=O)C(Cc2nc3ccccc3c(=O)n2C)c2ccccc21 (configuration not stated)	?	-12.3%	0.0	14.6µM*	-11.7%
CC(=O)c1c(C)[nH]c(C(=O)COC(=O)c2cc(C)oc2C)c1C	?	-10.9%	?	2.59µM*	-2.5%
Cc1cccc(C)c1OCCn1c(C2CC(=O)N(c3cccc(Cl)c3)C2)nc2ccccc21 (configuration not stated)	16.4µM*	.	.	13µM*	.
CCC(=O)c1ccc(OCC(=O)NNC(=O)c2cc(C)oc2C)cc1	-8.9%	-3.8%	18.8	-19.1%	-0.9%
CCCCn1c(-c2sccc2C)n[nH]c1=S	7.6%	4.6%	30.5	?	7.7%
CCOC(=O)CSc1ccc(-c2nc3ccccc3[nH]2)cn1	?	-23.4%	-82.3*	?	-19.9%
COc1ccc(C)cc1NS(=O)(=O)c1ccc2c(c1)oc(=O)n2C	-24.6%	0.0%	0.0	-17.5%	-1.3%
CCOC(=O)c1cccc(NC(=O)c2ccc3c(c2)OCO3)c1	14.6µM*	-11.9%	-84.7*	11.6µM*	0.7%
O=C(Nc1cnn(Cc2ccc(F)cc2)c1)C(c1ccccc1)c1ccccc1	?	?	-6.3	20.6µM*	?
CCN1C(=O)/C(=C2/C=Cc3cc(C)ccc3N2CC)N(C)C1=S	23.1µM*	-20.5%	?	20.6µM*	-23.9%
CCc1cccc(NC(=O)Cn2c(=O)n(CC3CCC(C(=O)NCCc4ccccc4)CC3)c(=O)c3ccccc32)c1 (configuration not stated)	20.6µM*	.	.	13µM*	.
CCCN1C(=O)C(Cc2nc3ccccc3c(=O)n2C)c2ccccc21 (configuration not stated)	?	4.5%	10.1	?	-0.8%
Nc1[nH]c(C(=O)c2ccccc2)c(-c2ccc(Cl)cc2)c1C(=O)NCc1ccco1	-2.7%	-4.7%	-17.3	-1.2%	-24.0%
O=C(CNC(=O)c1ccccn1)N=Nc1c(O)[nH]c2ccccc12	?	-16.4%	26.6	14.6µM*	-21.4%
O=C(Nc1c(Cl)cc([N+](=O)[O-])cc1Cl)c1cc(Cl)ccc1O	2.51µM*	.	.	2µM*	.
SMILES	TDP1 cell CPT	HT1080 IDH1KD tx	IL1B secr inh	DT40 TDP1 no CPT	HT1080-NT tox
CSCCC(NC(=O)c1ccco1)C(=O)NC1CCC(C)CC1 (configuration not stated)	1.5%	3.3%	0.8	-8.4%	2.2%
NC(=O)c1ccc(Nc2nc(C(N)COCc3ccccc3)cs2)cc1 (configuration not stated)	?	1.6%	-4.6	?	-0.8%
CCCn1c(SCC(=O)c2cc(OC)ccc2OC)nnc1C(C)C	15.8µM*	2.3%	-19.5	?	7.6%
COc1ccccc1N1CCN(CCCCOc2cccc3ccccc23)CC1	18.4µM*	16.4µM*	-56.5*	9.2µM*	?
COc1cc(=O)n2c(c1C(=O)N(C)Cc1nonc1C)CCN(C(=O)c1ccc(C)c(C)c1)CC2	0.0%[9.04 µM]	.	.	0.4%	.
COc1ccc(-c2cn3cccnc3n2)cc1NC(=O)Nc1ccc(Cl)cc1	?	.	.	16.4µM*	.
CCOc1ccc(CC(=O)Nc2ccc(NC(=O)c3ccco3)cc2)cc1OCC	?	11.6µM*	?	-6.2%	-23.7%
COCCN(C(=S)Nc1ccccc1OC)C(C)c1cccs1 (configuration not stated)	23.1µM*	19.2%	7.4	29.1µM*	5.7%
COc1ccc(OCC(O)CNC(=O)/C=C/c2cccc([N+](=O)[O-])c2)cc1 (configuration not stated)	?	1.8%	-23.5	?	4.8%
CN(C(=O)COC(=O)c1ccc(=O)n(Cc2ccccc2)n1)C1CCS(=O)(=O)C1 (configuration not stated)	-10.9%	1.9%	5.9	-2.2%	1.4%
COc1ccc(Br)cc1S(=O)(=O)n1c([N+](=O)[O-])cnc1C	0.0%	2.2%	20.4	-8.2%	2.3%
CC1(C(=O)Nc2ccccc2)Cc2c(-c3cccc(C(N)=O)c3)ccnc2O1 (configuration not stated)	?	7.1%	-9.4	-21.0%	1.1%
Cc1cccc(N(CC(=O)NC2CC2)S(=O)(=O)c2ccc(Cl)cc2)c1	-18.5%	3.5%	i	-0.6%	4.8%
CC(=O)N1c2ccccc2N2C(c3c(C)c(C)cc(C)c3C)=NON12	?	-13.7%	-6.5	-25.9%	-1.8%
NC(=S)N=Nc1c(O)[nH]c2ccccc12	13.3%	-0.2%	-9.7	-9.9%	-1.6%
COc1ccc(OCCC(=O)NCc2ccccc2)cc1	0.7%	7.7%	-9.9	-1.7%	6.1%
CC(C)C(=O)Nc1ccc(N2CCN(C(=O)c3cccs3)CC2)cc1	-13.9%	22.4%	10.1	?	12.9%
O=C(Nc1cnn(Cc2ccc(F)cc2)c1)c1cnccn1	-1.0%	15.1%	20.9	16.2%	8.7%
OC[C@@H]1CN(Cc2ccc(Cl)cc2)C[C@H](n2cnc3c(NC4CCCC4)ncnc32)O1	20.6µM*	-3.9%	16.7	?	5.8%

High-throughput results (PubChem)
